This is a sample that favours compounds with a hit; in the whole collection about 2.3% have one here.
USP1-UAF1 inh = inhibitors of human USP1/UAF1 deubiquitinase; recombinant USP1/UAF1, Ub-Rhodamine cleavage fluorescence; Potency, µM (top dose mostly 57.1 µM), inactives show at the highest dose activity change, negative = inhibition, hits mostly inhibitors; 0.23% of 390,000 active; also: potency is read from the fitted curve at half-maximal effect; nearly all actives have a fitted effect of over 60% in size
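High-throughput fluorogenic screen: 1nM USP1/UAF1 complex, Ub-Rho substrate 150nM final, 50mM HEPES pH 7.8 with 0.5mM EDTA, 0.1 mg/ml BSA, 1mM TCEP and 0.01% Tween-20.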
Tau fluor counter = counter-screen for tau fibril formation inhibitors; tau K18 P301L Alexa594 fluorescence, heparin fibrillization; Potency, µM (highest dose often 57.7 µM), for inactives: at the top dose activity change, negative = decrease; 0.93% of 280,000 active; AID 1463; also: potency is read from the fitted curve at half-maximal effect; nearly all actives have a fitted effect of over 55% in size
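Human K18 P301L tau (15 uM unlabeled plus 0.24 uM Alexa 594-labeled, final) in 100 mM sodium acetate pH 7 was mixed with compound and 20 uM heparin and incubated 6 hr at 37 C.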
Tau fibril ThT = blocks human tau fibril formation measured by thioflavin T. P10636. recombinant tau K18 P301L, heparin-induced fibrillization, ThT fluorescence. Potency, µM (titrated, usually from 57.4 µM), for inactives: at the highest dose activity, negative = inhibition, usual class: inhibitors. 2.1% of 270,000 active; also: potency is read from the fitted curve at half-maximal effect; nearly all actives have a fitted effect of over 55% in size
Target sequence (P10636 561-689 P618L limits assumed): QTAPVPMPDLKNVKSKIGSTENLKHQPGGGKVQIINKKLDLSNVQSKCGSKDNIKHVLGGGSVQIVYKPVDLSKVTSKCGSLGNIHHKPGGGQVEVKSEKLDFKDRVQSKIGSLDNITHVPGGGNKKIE
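Fibril formation assay: tau K18 P301L at 15 uM with trace Alexa 594 label, heparin inducer 20 uM, pH 7 sodium acetate buffer, 37 C for 6 hr; endpoint ThT signal.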
FBPA coupling cs = inhibits coupling enzyme system, counter-screen for aldolase hits; coupling enzyme system counterscreen, AmpLite Red fluorescence; 0.67% of 290,000 active; activity change, negative = inhibition, % at 58.2 µM, hits read low; in the data active = activity change below about -30%
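Counterscreen of the coupled detection system alone, without aldolase: glyceraldehyde-3-phosphate coupling enzymes plus AmpLite Red readout. Compounds at 57.5 uM final, 10 min RT preincubation, 20 min RT reaction, fluorescence 525/598 nm.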
Tau FP inhib = inhibitors of human tau fibril formation; P10636; K18 P301L tau heparin fibrillization, Alexa594 FP, 6 h; Potency, µM (series often up to 57.7 µM), inactives show top-dose activity, negative = inhibition, most hits filed as inhibitors; 0.39% of 280,000 active; also: potency is read from the fitted curve at half-maximal effect; nearly all actives have a fitted effect of over 55% in size
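Steps: dispense K18 P301L tau (15 uM plus 0.24 uM Alexa 594 tracer, final) in pH 7 sodium acetate; add compound; add heparin (20 uM final); incubate 6 hr, 37 C; add ThT (30 uM final); after 1 hr ambient, read FP.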
Active calls of the source: *; ? = inconclusive; . = not tested or not shown; [ ] = dose if it differs, or a comment. Unless noted, calls follow the shape of the dose curve; as a rule, active = well fitted curve in the direction sought with a large enough effect; inconclusive = small, poorly fitted or top-dose-only effect, or another doubt; inactive = no such curve, though single readings can be large; an effect the other way counts as inactive or inconclusive. % is scaled to controls: 0 for no effect and ±100 for the full control effect.

SMILES	USP1-UAF1 inh	Tau fluor counter	Tau fibril ThT	FBPA coupling cs	Tau FP inhib
COc1ccc2c(c1)C(=O)N1[C@H]3c4cc(Br)ccc4OC[C@@H]3[C@H](c3ccccc3)[C@]1(C)C(=O)N2	-15%	.	.	.	.
CCC(=O)C(C(=O)OC)[C@H](CCc1ccccc1)NC(=O)OC (some centres undefined)	.	-6%	0%	0	-11%
CC1(C)CNc2cc(N)ccc2S1	-5%	14µM*[quencher]	16µM*	-11	?
CCC(=O)OC1(C)C(=O)C=C2C=C(c3ccc(C#N)cc3)OC=C2C1=O (centres undefined)	?	-4%	-10%	-1	-8%
CC(C)(C)OC(=O)NCCCCC1=CC2=CC(=O)C(C)(OC(=O)CCc3ccccc3)C(=O)C2=CO1 (centres undefined)	.	-10%	-7%	0	1%
COc1ccc2c(c1)c(C(=O)N/N=C/c1cccc(Br)c1)c(C)n2C	-10%	-19%	?	-45*	8%
O=C(/C=C/c1c[nH]c2ccccc12)c1ccccc1	-25%	0%	9%	-4	?
O=C(CCc1ccccc1)NC(NC(=S)Nc1cccc(Cl)c1)C(Cl)(Cl)Cl (centres undefined)	-6%	0%	10%	-1	14µM*
Cc1ccc2c(c1)C(c1ccc(F)cc1)N(C(=O)c1cccc(C(F)(F)F)c1)CC(=O)N2 (centres undefined)	1%	-11%	-7%	.	3%
O=C1c2cccc3c(N4CCCCC4)ccc(c23)C(=O)N1c1ccccn1	-22%	-6%	?	-6	-2%
Cc1ccc(C=Nc2ccc(N(C)C)cc2)o1	?	?	10µM*	-22	25µM*
CC(C)(C)c1ccc(/C=C/C(=O)Nc2ccc3c(c2)OCCO3)cc1	.	10µM*[quencher]	?	0	?
COc1ccc(CN2CCC(N(CCc3ccccc3)Cc3ccccc3)CC2)c(OC)c1	-6%	-12%	-11%	0	-12%
COc1ccc2cc3c(N)c(C(=O)NCc4ccco4)sc3nc2c1	?	?	2.8µM*	-2	10%
CC(=O)Nc1ccc(OCC(O)CNC2CCCC2)cc1 (centres undefined)	-15%	-13%	?	-38*	-4%
Cc1cccc(NC(=S)NCCSc2ccc(Cl)cc2)c1	-11%	10µM*[quencher]	-18%	-1	?
O=C(c1ccccc1)C1CCN(C(=O)c2ccco2)CC1	-11%	.	.	.	.
CCOC(=O)CCN1C(=O)[C@H]2[C@H]3[C@H](O)[C@H](O)C/C(=N/NC(=O)OCc4ccc(OC)cc4)[C@H]3CC[C@@H]2C1=O	.	0%[11.6 µM]	-3%[11.5 µM]	2	5%[11.6 µM]
O=C(CSc1ccc(Cl)cc1)NNC(=O)c1ccncc1	-16%	.	.	.	.
Cc1ccc2occ(CC(=O)Nc3ccc(S(=O)(=O)N4CCC(C)CC4)cc3)c2c1	?	?	5%	.	8.9µM*
O=C(CN1c2ccccc2Sc2ccccc21)NNC(=O)Nc1cccc(Cl)c1	-15%	8.9µM*[quencher]	-4%	4	?
O=[N+]([O-])c1ccc(Nc2ccc(Cl)cc2)nc1	-25%	-6%	-6%	3	-3%
C/C(=N\Nc1cccc([N+](=O)[O-])c1)c1cc(F)ccc1O	-5%	-4%	2%	1	1%
Cc1ccc(-n2nc3c(c2NC(=O)c2ccc(Br)o2)CSC3)c(C)c1	-11%	3%	-16%	-35*	-3%
COC1=C/C(=C/c2c(N)n3c(nc2=O)sc2cc(S(C)(=O)=O)ccc23)C=CC1=O	?	-19%	?	4	7%
SMILES	USP1-UAF1 inh	Tau fluor counter	Tau fibril ThT	FBPA coupling cs	Tau FP inhib
CCOC(=O)C1CCN(C(=O)Nc2ccc3nc(-c4ccco4)c(-c4ccco4)nc3c2)CC1	?	?	3.2µM*	-45*	?
Nc1cccn2c(-c3ccc(Cl)cc3)cnc12	7%	?	?	-31*	2%
O=S1(=O)c2ccccc2N=NN1Cc1ccc(Cl)c(Cl)c1	.	-20%	?	-10	-9%
COc1cc2[nH]c(C(=O)N3CCc4ccccc43)cc2c(OC)c1OC	-17%	.	.	-5	.
CCCCC(CCC(=O)O)(C(=O)OCC)c1csc(Nc2ccc(C)cc2)n1 (centres undefined)	-10%	-7%	-7%	-5	-2%
O=C1CSC(=NC2CCCCC2)N1	-3%	-8%	22µM*	1	?
COc1ccc(Cl)cc1NC(=O)CSc1c2c(nc3ccccc13)CCC2	-13%	-14%	-16%	.	-15%
O=C(O)CNC(=O)c1ccccc1I	.	.	.	0	.
COc1ccc(S(=O)(=O)n2nc(-c3ccc(Cl)cc3)cc2N)cc1OC	-15%	16µM*[quencher]	-14%	0	-12%
CCc1nnc(NC(=O)c2ccc3ccccc3n2)s1	-15%	4%	?	-28	8%
CCCC(=O)N1CCN(c2ccc(NC(=O)c3ccc([N+](=O)[O-])o3)cc2Cl)CC1	-22%	-27%	13µM*	-9	?
S=C(NCCN(C1CCCCC1)C1CCCC1)Nc1cccc(Cl)c1	-9%	.	.	0	.
Cc1cccc(NC(=O)c2ccc(N3CCOCC3)c([N+](=O)[O-])c2)n1	-13%	-4%	?	-18	-4%
COc1ccccc1/C=C/C=C1\Oc2c(ccc(O)c2CN(C)C)C1=O	25µM*	-21%	?	1	3%
Cc1cccc(C)c1-n1c(C)cc(/C=N\Nc2ccc([N+](=O)[O-])cn2)c1C	-14%	?	5µM*	0	?
CCc1ccc(CNc2ccc3c(c2)ncn3CC)cc1	-21%	.	.	-1	.
CCOC(=O)C1=CC[C@H]2c3c(c4ccc(OC)cc4n3C)C(=O)C1N2S(=O)(=O)c1ccc(C)cc1	13%	.	.	.	.
CNc1nc(C#N)nc(Nc2ccccc2)n1	.	.	.	0	.
O=C1C2=C(Nc3ccccc3SC2c2ccccc2C(F)(F)F)c2ccccc21 (centres undefined)	-4%	?	?	.	13µM*
Cc1ccc(-c2onc(C)c2C)cc1S(=O)(=O)NCc1ccc(N(C)C)cc1	-18%	?	-5%	.	17%
Clc1cccc(N/N=C(\Cc2nc3ccccc3[nH]2)c2ccccc2)c1	?	7.1µM*[quencher]	?	-3	?
Cc1cccn2c(=O)cc(CSc3nnc(NC(=O)c4ccc(F)cc4)s3)nc12	-2%	4%	6%	.	-1%
O=C(COc1cccc2c1CCNC2=O)Nc1ccc(F)cc1	-21%	.	.	.	.
COc1ccccc1C(=O)/C=C/c1ccc(N2CCCCC2)c([N+](=O)[O-])c1	-6%	?	4µM*	-6	4%
COc1cc(SSc2cc(OC)cc([N+](=O)[O-])c2N)c(N)c([N+](=O)[O-])c1	-25%	?	.	-30*	?
CC(=O)NNc1nc(-c2ccccc2)cs1	-18%	?	18µM*	0	?
O=C(Nc1ccc(S(=O)(=O)N2CCCCCC2)cc1)c1cc(=O)c2ccccc2o1	-6%	-25%	12%	.	?

Screening data: PubChem BioAssay, National Center for Advancing Translational Sciences (NCATS)
